High-throughput results as filed in PubChem.
D2 antag: antagonizes the human D2 dopamine receptor. inhibition, % at 10 µM. 2% of 340,000 active. P14416. HEK293 TREx D2 cells, calcium flux, dopamine EC80; in the data active means inhibition above about 30%; inactive means below that, where a call was filed
Target sequence (P14416 whole entry, looked up): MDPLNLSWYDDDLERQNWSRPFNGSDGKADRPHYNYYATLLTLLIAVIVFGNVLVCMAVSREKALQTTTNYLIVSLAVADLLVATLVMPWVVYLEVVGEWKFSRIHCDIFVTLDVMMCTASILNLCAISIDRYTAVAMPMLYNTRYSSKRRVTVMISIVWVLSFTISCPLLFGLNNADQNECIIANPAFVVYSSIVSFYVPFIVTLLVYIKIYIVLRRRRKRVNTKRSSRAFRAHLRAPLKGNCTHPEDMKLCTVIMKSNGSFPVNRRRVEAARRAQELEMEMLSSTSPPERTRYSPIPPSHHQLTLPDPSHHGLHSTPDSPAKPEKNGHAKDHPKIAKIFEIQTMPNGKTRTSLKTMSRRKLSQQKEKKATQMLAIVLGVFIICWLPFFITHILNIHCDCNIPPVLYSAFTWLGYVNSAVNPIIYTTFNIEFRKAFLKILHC
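Calcium mobilization kinetics were recorded at 1 s intervals in tetracycline-induced HEK293 T-REx D2 cells, first for 180 s after compound addition and then 180 s after EC80 dopamine.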
D2 PAM-1: potentiates the human D2 dopamine receptor allosterically; AID 624464; DiscoveRx D2 beta-arrestin cells, luminescence, 90 min; 100% = 57 uM dopamine signal; 0.23% of 360,000 active; potentiation, % (test concentration not listed); P14416; in the data active means potentiation above about 50%
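D2 cells co-treated with compound plus 50 nM dopamine (EC20) for 90 min at 37 deg C to detect potentiation. Beta-arrestin recruitment was read as enzyme-fragment luminescence after 1 h at ambient temperature. Full response was set by 57 uM dopamine.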
D2 PAM-2: positive allosteric modulators of human D2 dopamine receptor; AID 485347; P14416; potentiation, % at 10 µM; HEK293 T-REx D2, calcium flux, EC20 dopamine potentiation; 0.34% of 340,000 active;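 active means potentiation over 3 SD above the plate norm, cut at about 30% in these data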
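Primary screen. Calcium kinetics in induced HEK293 T-REx D2 cells: compound pre-addition 180 s, EC20 dopamine, 180 s more.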
D2 ag-1: agonists of human D2 dopamine receptor (beta-arrestin); P14416; DiscoveRx PathHunter D2 beta-arrestin, luminescence, 90 min; 100% = 57 uM dopamine signal; activation, % (no concentration beside the values); 0.084% of 360,000 active; in the data active means activation above about 40%
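Agonist mode: compounds alone added to overnight-plated D2 PathHunter cells for 90 min at 37 C, with 57 uM final dopamine (EC100) defining full response. Beta-arrestin recruitment detected by chemiluminescent reagent, read after 1 h at ambient temperature.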
D2 ag-2: agonists of human D2 dopamine receptor; AID 485358; activation, % at 2 µM; P14416; 0.53% of 340,000 active; HEK293 T-REx D2 cells, calcium flux agonist mode;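 active means activation over 3 SD above normal in the single-dose calcium agonist read, cut at about 30% in these data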
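In this primary screen, compounds producing a positive calcium signal within 180 s of addition to tetracycline-induced, force-coupled HEK293 Trex D2 cells are flagged; cells are dye-loaded with a no-wash calcium kit beforehand.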
A number is an active result; – = inactive; ? = inconclusive; · = no result given. This is a sample that favours compounds with a hit; in the whole collection about 2.4% have one here.

SMILES	D2 antag	D2 PAM-1	D2 PAM-2	D2 ag-1	D2 ag-2
CCOc1ccc(CN2CCC(Cc3ccccc3)CC2)cc1	30.4	–	–	–	–
COc1ccccc1N1CCN(C(=O)c2coc(=O)c(Br)c2)CC1	43	–	–	–	–
CC(=O)Nc1ccc(CN2CCN(c3cccc(C(F)(F)F)c3)CC2)cc1	43	–	–	–	–
CCSc1nnc(-c2cc(Br)ccc2NC(C)=O)c(=O)[nH]1	–	–	–	–	–
CCc1cc2ccc(C)cc2nc1SCC(=O)Nc1cc(C)on1	–	–	–	–	–
COc1cc(Nc2ncc3c(n2)CCN(Cc2cc(Br)cs2)C3)cc(OC)c1	·	·	–	·	–
O=C(Nc1cccc(Cl)c1)Nc1c[nH]c(=O)[nH]c1=O	34	–	–	–	–
c1ccc(C2=NN(c3ccccc3)CC2)cc1	–	–	–	–	–
Cc1ccccc1C(=O)N1CCC(C(=O)N2CCN(Cc3ccc4c(c3)OCO4)CC2)CC1	·	–	·	–	·
COc1cccc(C#Cc2c(C=O)n(C)c3ccccc23)c1	–	–	–	–	–
CC(=O)Nc1ccc(Nc2ncnc3c2c(-c2ccccc2)cn3-c2ccc(C)c(Cl)c2)cc1	·	·	–	·	–
COc1ccc(CNC(=O)CN(C(=O)c2snc(C(N)=O)c2N)c2ccc(OC)c(OC)c2)cc1	31	–	–	–	–
Cc1cc(C)n2nc(CNC(=O)c3cccc(N(C)C)c3)nc2n1	·	·	–	·	–
CCC(=O)N1CCc2cc(S(=O)(=O)CCC(=O)NCCc3ccc(OC)c(OC)c3)ccc21	37	–	–	–	–
CC1CCN(Cc2cnc(Cl)s2)CC1	–	–	–	–	–
CCOC(=O)c1ccccc1NC(=O)CN1CCCN(Cc2cc(C)ccc2C)S1(=O)=O	·	·	–	·	·
O=C(NC1CCN(Cc2ccccc2)CC1)c1ccccc1OCc1ccccc1Cl	84	–	–	–	–
c1ccc(C(c2nnnn2Cc2ccco2)N2CCN(c3nc4ccccc4s3)CC2)cc1 (configuration not stated)	–	–	30.1	–	–
O=c1c2cc3c(cc2nc2sc(Nc4ccc(F)cc4F)nn12)OCO3	·	·	–	·	–
COc1ccc(S(=O)(=O)n2nc(-c3cc(OC)c(OC)c(OC)c3)cc2N)cc1OC	–	–	–	–	–
Cc1ccccc1NC(=O)COC(=O)COc1ccc2ccc(=O)oc2c1	·	–	·	–	·
Brc1ccc(Oc2ncc(CN3CCN(c4ccccc4)CC3)s2)cc1	–	–	–	45	–
CCCN1CCC(=O)N(CCSc2ccccc2)CC1	–	–	–	–	–
COc1ccc(CCNC(=O)COC(=O)c2ccc(N3CCCC3=O)cc2)cc1OC	–	–	–	–	–
O=C1CCC2CN3CCc4c([nH]c5ccccc45)C3CC2C1 (configuration not stated)	·	–	·	–	·
SMILES	D2 antag	D2 PAM-1	D2 PAM-2	D2 ag-1	D2 ag-2
N/C(=N\OC(=O)c1ccccc1)C(C(=O)NOC(=O)c1ccccc1)C1CCCCC1 (configuration not stated)	·	–	·	–	·
COc1ccc(Cl)cc1S(=O)(=O)NC(C)C(=O)NCc1cccnc1 (configuration not stated)	–	–	–	–	–
O=C1/C(=C/c2ccc(Cl)cc2)SC(=S)N1CCC(=O)N1CCCCC1CCO (configuration not stated)	31.0	–	–	–	–
COc1ccc(CNC(=O)Cn2ccc3cc(S(=O)(=O)N4CCCCC4)ccc32)c(OC)c1	·	·	–	·	–
COc1cc(C(=O)NC(=S)Nc2ccccc2N2CCCC2)cc(OC)c1OC	43	–	–	–	–
CN(c1ccccc1)S(=O)(=O)c1ccc(Cl)c(C(=O)NC2=NCCS2)c1	–	–	31	–	–
CC(=O)N1Cc2ccccc2C(C)CC12CCCC2 (configuration not stated)	31.2	–	–	–	–
O=C(O)c1cccc(CN2C(=O)S/C(=C/c3cccc([N+](=O)[O-])c3)C2=O)c1	34	–	–	–	–
Cc1cc(=O)oc2cc(OCCSCCN3CCCC3)ccc12	–	–	–	–	–
CCn1cnc2sc(C(=O)N3CCN(Cc4ccc5c(c4)OCO5)CC3)c(C)c2c1=O	–	·	–	·	33.5
CN(CC(=O)NC(=O)NCc1ccccc1)CC(=O)Nc1ccc(Cl)c(C(F)(F)F)c1	35.2	–	–	–	–
COc1ccc(-n2nc([N+](=O)[O-])c(=NCCc3cccc(C)c3)n2O)cc1	–	65.2	–	–	–
O=C(OCC12CC3CC(CC(C3)C1)C2)c1ccc(NCc2cc(O)ccc2O)cc1	·	55	·	?	·
CCCOc1ccccc1C(=O)N1CCCCC1CCN1CCOCC1 (configuration not stated)	·	·	–	·	–
COC1=C/C(=C/c2c(O)c(C#N)c3ccccn23)C=CC1=O	33	–	–	–	–
Cc1ccsc1/C=N/Nc1nc(=O)[nH]nc1C	–	–	–	–	–
Cc1cccc(/C(N)=N/OC(=O)c2cccs2)c1	·	112	·	?	·
CS(=O)(=O)N(CC(=O)Nc1cccc([N+](=O)[O-])c1)c1ccccc1F	44	–	–	–	–
Cc1cc(C(=O)N/N=C/c2cn[nH]c2-c2ccccc2)cs1	30.3	–	–	–	–
COc1cc(CN(C(=O)c2oc3ccccc3c2C)C2CCS(=O)(=O)C2)cc(OC)c1OC (configuration not stated)	·	·	–	·	–
CC1CCCN(c2ncnc3c2cnn3-c2ccc(F)cc2)C1 (configuration not stated)	·	·	–	·	–
OC(COc1ccc(Cl)cc1)CN1CCN(c2ccccn2)CC1 (configuration not stated)	·	–	·	–	·
Nc1nn(S(=O)(=O)c2ccccc2)cc1-c1ccc([N+](=O)[O-])cc1	–	74	–	?	–
CCc1c(C(C)S(=O)(=O)c2ccccc2)[nH]c(=O)n1CC (configuration not stated)	35	–	–	–	–
Cc1c(C)n(O)c2ccc3nonc3c12	41	–	–	–	–
COc1ccc(Cl)cc1C(=O)N1CCN(c2ccccn2)CC1	–	–	–	–	–
C[C@@H]1O[C@@H](Oc2c(-c3ccc(O)c(O)c3)oc3cc(O)cc(O)c3c2=O)[C@H](O)[C@H](O)[C@H]1O	·	–	·	–	·
COc1cccc(-n2c(SCC(N)=O)nc3ccccc3c2=O)c1	–	–	–	–	–
O=C(Cn1nc2n(c1=O)-c1ccccc1SC2)N/N=C/c1cccs1	41	–	–	–	–
